# Assay outcomes (PubChem)
# Sfp PPTase inh: qHTS Assay for Inhibitors of Bacillus subtilis Sfp phosphopantetheinyl transferase (PPTase). Potency, µM, for the others: largest response in the series, negative = inhibition, hits mostly inhibitors. actives 3.5% (n = 310,000). 4'-phosphopantetheinyl transferase ffp (Bacillus subtilis), Q9F4F7. Biochemical Sfp PPTase activity, qHTS;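 also: the enzyme is Sfp with the accession as filed and its product quenches rhodamine fluorescence; 0% = enzyme reaction without inhibitor and -100% = no enzyme wells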
#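 Fluorescence-quenching assay: 15 nM Sfp-PPTase preincubated 15 min at room temperature with compound, then 5 uM rhodamine-CoA and 12.5 uM BHQ-2-labelled YbbR peptide added. Fluorescence (ex 525/em 598 nm) read at start and after 30 min; difference gives rate.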
# TDP1 block: qHTS Assay for Inhibitors of Tyrosyl-DNA Phosphodiesterase (TDP1). recombinant TDP1, AlphaScreen DNA substrate cleavage. Tyrosyl-DNA phosphodiesterase 1 (Homo sapiens), Q9NUW8. AID 485290, 2010. Potency, µM (series often up to 130 µM), for the others: top-dose activity change, negative = inhibition, actives largely listed as inhibitors. actives 0.28% (n = 350,000); also: % is scaled to controls: 0 for no effect and ±100 for the full control effect; nearly all actives have a fitted effect of over 40% in size
#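 Compounds were preincubated with Tdp1 (1 nM final) for 15 min at room temperature before substrate (15 nM final) started a 5 min reaction; beads (10 ug/ml final) were then added for 10 min before AlphaScreen detection.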
# BAZ2B block: qHTS Assay for Inhibitors of BAZ2B; Bromodomain adjacent to zinc finger domain protein 2B (Homo sapiens), Q9UIF8; AlphaScreen BAZ2B-H3K14Ac peptide displacement; Potency, µM (titrated, usually from 114 µM), for inactives: at the top dose activity change, negative = inhibition, usual class: inhibitors; actives 4.4% (n = 360,000); AID 504333, 2011; also: % is scaled to controls: 0 for no effect and ±100 for the full control effect; nearly all actives have a fitted effect of over 60% in size
# Target sequence (Q9UIF8 whole entry, looked up, the tested form may be a part): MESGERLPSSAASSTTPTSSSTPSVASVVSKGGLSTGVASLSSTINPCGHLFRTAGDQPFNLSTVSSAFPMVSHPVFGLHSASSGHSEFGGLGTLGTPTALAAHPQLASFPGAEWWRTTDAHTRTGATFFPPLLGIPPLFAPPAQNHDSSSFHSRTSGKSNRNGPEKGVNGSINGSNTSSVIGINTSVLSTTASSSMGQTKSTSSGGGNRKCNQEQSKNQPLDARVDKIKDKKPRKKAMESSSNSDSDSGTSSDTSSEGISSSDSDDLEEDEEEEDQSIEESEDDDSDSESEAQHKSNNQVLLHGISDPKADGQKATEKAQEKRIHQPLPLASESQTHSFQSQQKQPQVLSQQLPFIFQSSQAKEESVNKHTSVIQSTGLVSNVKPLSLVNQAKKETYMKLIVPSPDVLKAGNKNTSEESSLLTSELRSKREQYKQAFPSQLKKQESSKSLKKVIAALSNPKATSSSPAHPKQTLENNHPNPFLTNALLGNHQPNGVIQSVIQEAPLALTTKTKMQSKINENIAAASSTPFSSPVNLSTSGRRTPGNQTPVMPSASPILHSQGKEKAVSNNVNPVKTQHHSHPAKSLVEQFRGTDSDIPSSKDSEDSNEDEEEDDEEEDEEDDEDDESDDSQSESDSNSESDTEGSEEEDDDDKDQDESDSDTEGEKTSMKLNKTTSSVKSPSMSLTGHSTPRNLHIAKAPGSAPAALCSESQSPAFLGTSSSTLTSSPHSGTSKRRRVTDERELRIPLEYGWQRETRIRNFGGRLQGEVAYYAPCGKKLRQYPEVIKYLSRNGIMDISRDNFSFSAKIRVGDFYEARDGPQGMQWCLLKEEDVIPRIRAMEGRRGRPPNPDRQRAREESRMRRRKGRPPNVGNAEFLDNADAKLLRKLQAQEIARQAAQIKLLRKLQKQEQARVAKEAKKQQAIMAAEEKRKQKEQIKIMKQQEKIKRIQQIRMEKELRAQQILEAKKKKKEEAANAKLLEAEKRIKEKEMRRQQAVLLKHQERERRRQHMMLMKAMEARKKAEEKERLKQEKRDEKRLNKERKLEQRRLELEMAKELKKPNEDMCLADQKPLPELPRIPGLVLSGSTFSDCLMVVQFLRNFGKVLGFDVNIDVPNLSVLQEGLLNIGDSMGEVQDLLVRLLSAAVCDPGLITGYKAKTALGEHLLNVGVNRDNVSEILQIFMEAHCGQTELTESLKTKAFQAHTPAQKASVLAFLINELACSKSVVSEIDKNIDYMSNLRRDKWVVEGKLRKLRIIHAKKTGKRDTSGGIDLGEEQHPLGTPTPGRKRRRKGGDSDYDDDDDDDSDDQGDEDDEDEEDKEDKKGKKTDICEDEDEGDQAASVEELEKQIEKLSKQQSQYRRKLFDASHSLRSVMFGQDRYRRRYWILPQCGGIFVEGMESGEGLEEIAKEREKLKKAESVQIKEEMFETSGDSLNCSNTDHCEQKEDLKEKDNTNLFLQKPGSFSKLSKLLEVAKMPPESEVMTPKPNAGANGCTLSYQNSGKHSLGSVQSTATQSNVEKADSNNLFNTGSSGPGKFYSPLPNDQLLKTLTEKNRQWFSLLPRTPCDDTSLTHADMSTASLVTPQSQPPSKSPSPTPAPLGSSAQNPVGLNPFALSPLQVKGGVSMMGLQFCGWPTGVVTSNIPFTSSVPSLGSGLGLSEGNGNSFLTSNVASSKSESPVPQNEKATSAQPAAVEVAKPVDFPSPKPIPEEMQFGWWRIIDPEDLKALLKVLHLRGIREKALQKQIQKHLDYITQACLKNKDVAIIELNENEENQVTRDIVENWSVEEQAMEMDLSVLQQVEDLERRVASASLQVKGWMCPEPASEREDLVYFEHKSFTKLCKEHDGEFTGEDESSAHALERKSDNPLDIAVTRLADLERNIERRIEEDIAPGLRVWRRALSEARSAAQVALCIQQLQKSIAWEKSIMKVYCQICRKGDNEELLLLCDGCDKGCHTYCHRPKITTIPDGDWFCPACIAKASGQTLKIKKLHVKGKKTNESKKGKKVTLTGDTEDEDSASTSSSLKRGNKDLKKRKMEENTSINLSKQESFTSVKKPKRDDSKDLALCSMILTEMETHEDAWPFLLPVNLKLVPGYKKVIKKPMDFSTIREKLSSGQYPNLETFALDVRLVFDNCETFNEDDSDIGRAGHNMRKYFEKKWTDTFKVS
#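 BAZ2B (50 nM) with biotin-H3(5-23)K14Ac peptide (50 nM) in PBS pH 7.4, 0.01% Tween-20, preformed 30 min, then compound 30 min at room temperature; top concentration 110uM. AlphaScreen streptavidin donor/nickel chelate acceptor beads (10 ug/mL final), 20 min dark, signal read.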
# JMJD2A Tudor inh: qHTS Assay for Inhibitors of JMJD2A-Tudor Domain | Lysine-specific demethylase 4A (Homo sapiens), O75164 | AlphaScreen JMJD2A-Tudor / H3K4me3 peptide binding | Potency, µM (doses to about 114 µM), for inactives: at the highest dose activity change, negative = inhibition, actives largely listed as inhibitors | actives 4.4% (n = 390,000) | AID 504339, 2011; also: % is scaled to controls: 0 for no effect and ±100 for the full control effect; nearly all actives have a fitted effect of over 50% in size
# HP1b chromo inh: HTS for Inhibitors of HP1-beta Chromodomain Interactions with Methylated Histone Tails. Chromobox protein homolog 1 (Homo sapiens), P83916. AlphaScreen HP1-beta / biotin-H3K9me3 peptide binding. Potency, µM (top dose mostly 114 µM), for the others: at the top dose activity change, negative = inhibition, actives largely listed as inhibitors. actives 0.56% (n = 390,000). AID 540317, 2011; also: nearly all actives have a fitted effect of over 70% in size
#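 Compound inhibition of the preformed complex between 50 nM HP1-beta and 50 nM biotinylated H3K9me3 peptide was read by AlphaScreen. Buffer was PBS pH 7.4 with 0.01% Tween-20. Incubations ran 30 min at room temperature, with 10 ug/mL donor/acceptor beads.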
# G9a inh: qHTS Assay for Inhibitors of Histone Lysine Methyltransferase G9a; G9a H3K9 monomethylation, AlphaScreen, 2 h; Potency, µM (top dose mostly 102 µM), inactives show top-dose activity, negative = inhibition, actives largely listed as inhibitors; actives 8.8% (n = 350,000); also: % is scaled to controls: 0 for no effect and ±100 for the full control effect; nearly all actives have a fitted effect of over 75% in size
#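 Signal arises when biotinylated H3K9 peptide, once monomethylated, bridges streptavidin donor and antibody-captured acceptor beads. Enzyme at 20 nM was preincubated 15 min with test compounds; peptide 500 nM and SAM 20 uM then reacted for 2 h.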
# Starred values were filed as active, the others as inactive; ? = inconclusive; nt = not tested or not shown; [ ] = another dose, or the depositor's remark. Most compounds without a hit are left out; they make up all but 12% or so of the library. Calls follow the shape of the dose curve; as a rule, active = well fitted curve in the direction sought with a large enough effect; inconclusive = small, poorly fitted or top-dose-only effect, or another doubt; inactive = no such curve, though single readings can be large; an effect the other way counts as inactive or inconclusive. Potency is read from the fitted curve at half-maximal effect.
SMILES,Sfp PPTase inh,TDP1 block,BAZ2B block,JMJD2A Tudor inh,HP1b chromo inh,G9a inh
CCOC(=O)Cc1nnc(NC(=O)c2cccc(OCC)c2)s1,26.4%,2.4%,-7.6%,?,22.9%,12.2%[12.7 µM]
COc1cc(/C=C2\CCCc3c2nc2ccccc2c3C(=O)O)cc(Br)c1O,-5.4%,0.2%[0.0935 µM],?,-9.6%,16.5%,39.8µM*
CCCCC(CC)CN1C(=O)/C(=C/c2ccncc2)SC1=S (stereo unspecified),-13.5%,3.8%,?,28.2µM*,?,nt
CCOC(=O)c1ccc(S(=O)(=O)N2CCN(C3CCCC3)CC2)cc1,17.8µM*,-11.1%,-19.4%,-14.0%,20.0%,-9.6%
O=C(/C=C/c1ccc(Br)o1)NCCCN1CCOCC1,17.8µM*,4.6%,?,-9.5%,17.2%,22.4µM*
Cc1cccc(Cn2nnc3c(=O)[nH]c(C4CCCN(C(=O)c5ccccc5Cl)C4)nc32)c1 (stereo unspecified),nt,2.5%,-15.0%,-17.4%,29.3%,-30.0%[59 µM]
CC(C)NC(=O)N1CC[C@@]2(CCCN(C(=O)c3csnn3)C2)C1,12.3%,nt,nt,nt,nt,3.2%[12.7 µM]
O=C(CSc1nc2ccccc2[nH]1)N1c2ccccc2Sc2ccccc21,-17.9%,0.0%,?,?,4.8%,44.7µM*
O=C(Cn1nnc(-c2ccccc2)n1)N/N=C/c1cc([N+](=O)[O-])ccc1O,-1.0%,-1.1%,?,?,22.3%,-22.0%
CCN(Cc1ccccc1)C(=O)Cn1c(=O)n(-c2ccc(OC)cc2OC)c(=O)c2c(C)c(C)sc21,14.3%,3.7%,-29.4%,-13.7%,25.1%,9.7%[59 µM]
O=C(/C=C/c1ccco1)Nc1ccccc1N1CCCC1,?,2.7%,?,?,-15.9%,44.7µM*
Oc1ccc2ccccc2c1-c1sc(Nc2ccccc2)n[n+]1-c1ccc(F)cc1,9.8%,nt,?,?,20.6%,39.8µM*
COC(=O)c1cc(C(=O)OC)n(Cc2ccc(F)cc2)c1C,0.4%,-2.7%,2.3%,7.6%,27.3%,16.8%
COc1ccc(NCC(O)COc2ccc(C(C)(C)C)cc2)cc1 (stereo unspecified),17.2%,5.5%,?,?,?,?
